# High-throughput results: PubChem BioAssay, several laboratories
# PfHsp40 rescue: compounds rescuing yeast from Plasmodium falciparum HSP40 toxicity | S. cerevisiae expressing PfHsp40, growth rescue, ATP luminescence | 0.68% of 340,000 active | growth rescue, % at 12.5 µM; in the data active = growth rescue above about 28%, passing the limit was not always enough;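 also: yeast W303a lacking pdr1 and pdr3 grown in galactose medium; growth measured after three days at 30 °C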
# PrP 5UTR inh: inhibition of PrP 5' UTR reporter expression; cell-based PrP 5' UTR mRNA reporter, plate reader; inhibition, % (concentration not given with the values); 0.35% of 340,000 active; in the data active = inhibition above about 52%
# PrPC surface inh: cell surface PrPC inhibition, primary TR-FRET screen. P04156. TR-FRET read-out. inhibition, % at 13.8 µM. 0.43% of 370,000 active. AID 720596; in the data active = inhibition above about 24%
# BJeLR lethal: BJeLR cell viability loss; BJeLR (HRASV12) viability, CellTiter-Glo ATP luminescence, 48 h; inhibition, % (concentration not given with the values); 0.17% of 300,000 active; AID 1554; in the data active = inhibition above about 50%
# FBA Mtb inh: inhibits M. tuberculosis FBA enzyme; purified M. tuberculosis FBA, fluorescence read-out; inhibition, % at 1 µM; 2.3% of 360,000 active; AID 588726
# Target sequence (P9WQA3 whole entry, looked up): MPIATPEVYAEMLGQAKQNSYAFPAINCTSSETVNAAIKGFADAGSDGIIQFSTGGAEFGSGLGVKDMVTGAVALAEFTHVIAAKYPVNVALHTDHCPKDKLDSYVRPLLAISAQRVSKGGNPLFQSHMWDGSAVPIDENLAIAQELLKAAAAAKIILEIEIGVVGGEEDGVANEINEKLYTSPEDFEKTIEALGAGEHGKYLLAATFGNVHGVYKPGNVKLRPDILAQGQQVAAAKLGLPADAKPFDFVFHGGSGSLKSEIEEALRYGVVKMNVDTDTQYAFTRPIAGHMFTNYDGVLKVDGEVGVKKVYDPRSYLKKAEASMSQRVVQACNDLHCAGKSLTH
# GDH-TPI counter-1: inhibits GDH-TPI coupling enzymes, artifact for Mtb FBA screen. GDH-TPI coupled enzyme counterscreen, NADH absorbance. inhibition, % at 4.8 µM. 1.2% of 360,000 active. AID 588335; in the data active = inhibition above about 30%
# Mtb FBA confirm: confirmation of M. tuberculosis fructose-bisphosphate aldolase inhibitors; inhibition, % at 1 µM; AID 651616; shares compounds with FBA Mtb inh; 78% of 5,600 active; purified M. tuberculosis FBA, fluorescence read-out
# GDH-TPI counter-2: GDH-TPI inhibition counter-screen for FBA inhibitors; shares compounds with FBA Mtb inh; GDH-TPI coupled enzyme counterscreen, fluorescence; inhibition, % at 1 µM; 81% of 5,600 active; AID 652141; in the data active = inhibition above about 10%
# GDH-TPI dose: inhibits GDH-TPI coupling enzymes in dose response; shares compounds with FBA Mtb inh; IC50, µM; 79% of 170 active; GDH-TPI coupled enzyme assay, fluorescence, artifact counterscreen; call rule not given here
# Hits are given with their value; n = inactive; x = no result shown; + = active, no number. Only some compounds are listed: those with a hit (about 4.5% of all), similar ones and a draw of the others. Rule as the data show it, unless noted: active = inhibition above about 27%; inactive = the rest.
SMILES,PfHsp40 rescue,PrP 5UTR inh,PrPC surface inh,BJeLR lethal,FBA Mtb inh,GDH-TPI counter-1,Mtb FBA confirm,GDH-TPI counter-2,others
Nc1cc(C(=O)O)ccc1Nc1ccccc1,n,n,n,n,91.0,n,125.9,113.3,
CCOC(=O)c1ccc(NC(=O)CCc2nc(-c3ccccc3)no2)cc1,n,n,n,n,n,n,x,x,
COc1cc(C#Cc2c(-c3cncn3C)n(C)c3ccc(-c4ccc5cc[nH]c5c4)cc23)cc(OC)c1,n,n,n,x,34.6,n,56.5,46.1,
Cc1cc(C)c(CN2CCC(n3nccc3NC(=O)C3CCOC3)CC2)cc1C (stereo not given),n,n,n,n,n,n,x,x,
COc1ccc(/C=C2\Oc3ccccc3C2=O)cc1,n,n,n,x,84.3,n,n,n,GDH-TPI dose=1.62
Cc1ccccc1C(=O)N(CC(=O)Nc1sc(C)c(C)c1C(N)=O)C1CCCC1,n,n,n,n,n,n,x,x,
Cc1c(OCC(=O)NC(Cc2c[nH]c3ccc(O)cc23)C(=O)O)ccc2c3c(c(=O)oc12)CCC3 (stereo not given),n,n,n,n,n,n,x,x,
Cc1c(OCC(=O)NCCCn2ccnc2)ccc2c3c(c(=O)oc12)CCCC3,n,n,n,n,31,n,76,64,
O=c1ccnc(Nc2ccc3c(c2)OCCO3)[nH]1,n,n,n,n,n,n,x,x,
CCN1C(=O)[C@H]2[C@@H](c3ccc(-c4ccc(OC)cc4)c(OC)c3)N[C@@](C)(C(=O)OC)[C@H]2C1=O,n,n,n,n,35,n,39,43,
CCOc1c2ccc(C(=O)NCc3ccc(C(F)(F)F)cc3C(F)(F)F)cc2nn1C,n,n,n,n,60,n,127,104,
Cc1cc2nn(-c3ccc(Cl)cc3)nc2cc1N,n,n,n,n,40.5,n,110.8,97.3,
Cc1c(OCC(=O)NC(Cc2ccc(Cl)cc2)C(=O)O)ccc2c3c(c(=O)oc12)CCCC3 (stereo not given),n,n,n,n,n,n,x,x,
O=C1CCC[C@H]2C[C@H](NCc3ccc(F)cc3F)CC[C@]23CCCN13,x,x,n,x,x,x,x,x,
Cc1cc(C)nc(SCc2nc3ncccn3c2Br)n1,n,n,n,n,66.3,n,31.0,n,GDH-TPI dose=2.71
CC(C)C(=O)NCC(c1ccc2c(c1)OCO2)N1CCOCC1 (stereo not given),n,n,n,n,n,n,x,x,
N#CCCn1cc(C(N)=O)c(-c2cccs2)n1,n,n,n,n,28.6,n,74.5,62.8,
CCn1c(O)c(N=NC(=O)CNC(=O)c2ccco2)c2ccccc21,n,n,n,n,n,n,x,x,
Cc1c(C(=O)OCC(=O)N(C)C2CCS(=O)(=O)C2)oc2ccc(Br)cc12 (stereo not given),n,n,n,n,n,n,x,x,
C=CCN1[C@H](C#N)[C@@H](c2ccccc2)[C@H]1CO,x,x,n,x,x,x,x,x,
O=C1Nc2ccccc2C12OC1CCCCC1O2 (stereo not given),n,n,n,n,n,n,x,x,
Cc1ccc2c(c1)CO[C@@]21O[C@H](CCO)C[C@H](O)[C@H]1O,x,x,n,x,n,n,x,x,
CN[C@H]1C[C@H]2c3cc(-c4ccc5c(c4)OCO5)ccc3CCN2C[C@H]1[C@H](C)O,x,x,n,x,x,x,x,x,
COc1cc(-n2c(C)nc3cc(C(=O)N4CCCC4)ccc32)cc(OC)c1OC,x,x,n,x,x,x,x,x,
COc1ccc(/C=C(\C#N)C(=O)OCC(=O)Nc2ccc(-c3nc4ccc(C)cc4s3)cc2)cc1,n,n,n,n,31,n,119,90,
SMILES,PfHsp40 rescue,PrP 5UTR inh,PrPC surface inh,BJeLR lethal,FBA Mtb inh,GDH-TPI counter-1,Mtb FBA confirm,GDH-TPI counter-2,others
O=C(NC1CCCCN(Cc2ccc(OC(F)(F)F)cc2)C1=O)c1cccc(C(F)(F)F)c1 (stereo not given),x,x,n,x,x,x,x,x,
COCCNC(=O)C1(C)Cc2c(-c3ccc4c(c3)OCO4)ccnc2O1 (stereo not given),x,x,n,x,95.6,n,71.3,51.2,
CCOC(=O)[C@]12CCCC=C1N(Cc1ccc(OC)cc1)C(=O)[C@@H]2CC(=O)N1CCCC1,x,x,n,x,x,x,x,x,
Cc1cc2c(cc1C)-n1nnnc1C(N1CCCNCC1)C(=O)N2 (stereo not given),x,x,n,x,x,x,x,x,
Nc1cc2ccncc2c2ccccc12,n,n,n,n,102,n,+,+,
Cc1cccc(C)c1NC(=S)Nc1ccccc1C(=O)NCc1ccco1,n,n,n,n,38.5,n,n,n,GDH-TPI dose=n
CC(=O)/C=C(\C)Nc1ccc(-c2cnc(-c3ccccc3)o2)cc1,n,n,n,n,90.2,n,91.1,76.3,
CCCCNc1nc2sc3c(c2c(=O)n1-c1cccc(Cl)c1)CCN(C)C3,n,n,n,n,52,n,190,140,
O=C(NCCc1nc2ccccc2n1CCOc1ccc2cccnc2c1)C1CCCCC1,x,x,n,x,x,x,x,x,
Fc1cccc(NC(=S)Nc2cccc3ccccc23)c1,n,n,n,n,66.5,n,+,+,
CCN1CCN(C(=S)Nc2cc(C(=O)OC)ccc2C(=O)OC)CC1,n,n,n,n,31,n,135,115,
COc1cc(OC)cc(-c2c(-c3cccs3)c3cc(-c4ccc5[nH]ccc5c4)ccc3n2C)c1,n,n,n,x,35.5,n,96.8,65.8,
FC(F)(F)c1cnc(Sc2nnc(-c3cccs3)n2CC2CCCO2)c(Cl)c1 (stereo not given),n,n,n,n,n,n,x,x,
CN(C)c1ccc(/C=C(\C#N)C(=O)NCc2ccco2)cc1,x,x,x,n,x,x,x,x,
COc1ccccc1Oc1coc2c(CN3CCOCC3)c(O)ccc2c1=O,n,n,n,n,80,n,+,156,
CCOC(=O)C1CCN(C(=O)c2cc3cc4ccc(OC)cc4nc3o2)CC1,n,n,n,n,106,n,n,17,
Cc1ccc(OCC(=O)NC2CCS(=O)(=O)C2)c([N+](=O)[O-])n1 (stereo not given),n,n,n,n,n,n,x,x,
CCCN(CCC)CCCNC(=O)c1cc2c(=O)[nH]c3ccccc3c2s1,x,n,n,n,70.1,n,+,194.2,
CC(C)C(=O)Nc1ccc(-c2nnc(-c3ccccc3)o2)cc1,n,n,n,n,33.1,n,47.2,35.5,
COc1ccc2oc(C(=O)Nc3nnc(C)s3)c(C)c2c1,n,n,n,x,29,n,81,63,
COCCn1cc(C(=O)NCCCOC(C)C)c2c3ccccc3n(C)c2c1=O,n,n,n,n,30.0,n,128.0,112.0,
